From PubChem
Compounds with a hit are over-represented: about 2.1% of the library has one in this group of screens.
HIV Env fusion – inhibitors of HIV Env-mediated cell fusion. HeLa-JRFL Env/CEM21 cell fusion, luciferase. inhibition, % at 12.3 µM. 360,000 tested, 1.1% active. AID 651610;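 active means mean replicate inhibition score of at least 50 and every replicate individually at or above 50; inconclusive means only one of the two criteria met; inactive means mean below 50 and not all replicates reaching 50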;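 further: 0% = plate neutral controls and 100% = maraviroc near 300 nM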
NR2F2 inh – NR2F2 (human) inhibition, primary screen; P24468; HEK293T NGFI-A luciferase reporter, luminescence; inhibition, % at 8.6 µM; 370,000 tested, 0.7% active;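 active means inhibition above a per-plate cutoff, mean inhibition of test wells between control levels plus 3 SD, cut at about 38% in these data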;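 further: cells cotransfected with COUP-TFII expression vector driving the NGFI-A reporter; 0% = median of COUP-TF2 test wells and 100% = reporter-only cells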
Gli-Sufu antag – Gli-Sufu pathway antagonism; inhibition, % at 5 µM; 340,000 tested, 0.74% active; Sufu-KO-LIGHT fibroblasts, Gli luciferase reporter luminescence;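 active means inhibition above about 55%, limit read from the data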;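 further: 0% = DMSO-treated cells and 100% = wells with medium but no cells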
GalR3 antag – antagonists of human GalR3; O60755; HEK293 GalR3-CNG cAMP membrane potential fluorescence; galR3 body fused to GalR1 C-terminus; inhibition, % at 3 µM; 360,000 tested, 0.44% active; AID 651719;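 active means inhibition above the screen-wide average plus 3 SD, cut at about 13% in these data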;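 further: forskolin and galanin both at EC90 stimulate the cells; cAMP rise reported by CNG channel membrane potential dye signal; 0% = forskolin plus galanin with DMSO and 100% = forskolin alone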
Target sequence (O60755 1-299 limits assumed): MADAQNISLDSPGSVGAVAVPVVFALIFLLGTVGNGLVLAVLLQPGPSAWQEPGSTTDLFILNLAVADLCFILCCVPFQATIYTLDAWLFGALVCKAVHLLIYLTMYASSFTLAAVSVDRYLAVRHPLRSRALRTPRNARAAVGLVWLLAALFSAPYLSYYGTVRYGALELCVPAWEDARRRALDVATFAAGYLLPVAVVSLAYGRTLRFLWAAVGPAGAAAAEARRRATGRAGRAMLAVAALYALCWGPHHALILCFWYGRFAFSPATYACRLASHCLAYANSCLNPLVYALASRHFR
aDG glyco act – increases alpha dystroglycan glycosylation | AID 624168 | activation, % at 10 µM | 360,000 tested, 0.22% active | Pro5-aDG cells, alpha-DG glycosylation AlphaScreen (IIH6); 0% Pro5, 100% B10-LARGE cell signal;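 active means activation of at least 8% versus controls, or a plate z-score of at least 8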;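 further: Pro5 are CHO cells carrying HIG-tagged alpha-DG that lacks glycosylation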
An asterisk follows results filed as active; u = inconclusive; x = no result shown; [ ] = remark or other dose.

SMILES	HIV Env fusion	NR2F2 inh	Gli-Sufu antag	GalR3 antag	aDG glyco act
CS(=O)(=O)N1[C@@H]2Cn3c(cccc3=O)[C@H]1[C@@H](C(=O)NCc1ccccc1)[C@@H]2CO	17[16.7 µM]	x	x	x	x
COc1ccc(NC(=O)Nc2ccc3c(c2)C(=O)N([C@@H](C)CO)C[C@@H](C)[C@H](CN(C)C(=O)Nc2cccc4ccccc24)OCCCC[C@@H](C)O3)cc1	18[16.7 µM]	x	x	x	x
COc1ccccc1/C=N\NC(=O)c1c(C)nc2ccc(Cl)cn12	3	1	-2	-6	0
Cc1cc(SCCC(=O)O)nc2ccccc12	x	6	23	-1	0
Cc1c(CCOC(=O)c2ccccc2)sc[n+]1CC(=O)c1ccc(Br)cc1	x	x	-3	x	0
COc1ccccc1N(Cc1ccccc1)S(=O)(=O)c1cccc(C(=O)NC2CC(C)(C)NC(C)(C)C2)c1	-1	3	15	-6	9.1*
CC1(C)Cc2ccccc2-c2nnc(SCC(=O)N3CCN(c4ccccc4)CC3)n21	83*	25	-17	-8	0
COc1cc(N)c(C(O)c2nccc3cc(OC)c(OC)cc23)cc1OC (stereo not given)	-8	3	-2	-9	0
O=C1c2oc3ccccc3c(=O)c2C(c2cccc(Br)c2)N1Cc1ccco1 (stereo not given)	55*	19	6	-4	0
O=C(Cc1ccccc1)NCC(=O)N/N=C/c1ccc([N+](=O)[O-])s1	-8	-4	-1	-9	2
Cc1cc(Cl)ccc1OCC(=O)NCCOc1nc(N2CCOCC2)nc(N2CCOCC2)n1	94*	-5	-9	-1	0
COc1ccccc1NC(=O)CN(c1ccc(C23CC4CC(CC(C4)C2)C3)cc1)S(C)(=O)=O	104*	3	6	1	2
CCCCCCCCN1C(=O)[C@H](CC(=O)N2CCCCC2)C[C@@]2(C(=O)OCC)CCCC=C12	89*	3	x	-7	0
CC(C)CCN1CCN=C1Nc1ccccc1	60*	0	-3	-4	0
COc1ccc(CN(C)C[C@@H]2Oc3c(NC(=O)c4ccncc4)cccc3C(=O)N([C@@H](C)CO)C[C@H]2C)cc1	26[16.7 µM]	x	x	x	x
O=C(CSc1nc2ccc([N+](=O)[O-])cc2[nH]1)NC1CCCCCC1	116*	9	18	4	0
Cc1ccc(C(=O)CSc2nc(C)cc(SCc3nnc(-c4ccccc4)o3)n2)cc1	62*	-7	12	-5	0
Cc1ccc(NC(=O)NNC(=O)COc2ccc([N+](=O)[O-])cc2)cc1C	x	3	28	-2	0
CC1(C)CC(=O)C=C(NCc2ccc(Cl)c(Cl)c2)C1	60*	-8	34	-3	0
OC(COc1ccc2cc(Br)ccc2c1)CN1CCCC1 (stereo not given)	x	-21	14	-12	4.7*
CCCCN(C)C(=O)c1oc2ccc(S(=O)(=O)N3CCCCCC3)cc2c1C	61*	13	18	-9	1
CC(=O)N(C)c1ccc(OCC(O)Cn2c3ccc(Cl)cc3c3cc(Cl)ccc32)cc1 (stereo not given)	130*	-5	-5	-8	2
C[C@H]1CN([C@@H](C)CO)S(=O)(=O)c2ccc(C3=CCCCC3)cc2O[C@H]1CN(C)Cc1ccccc1F	21[16.7 µM]	x	x	x	x
Cc1csc(N(C(=O)c2cccc(S(=O)(=O)N3CCCC3)c2)c2ccccc2)n1	x	5	-3	-3	1
Cc1cc(C)c(S(=O)(=O)/N=C2/C=C(SCC(=O)O)C(=O)c3ccccc32)cc1C	x	x	25	x	12*
SMILES	HIV Env fusion	NR2F2 inh	Gli-Sufu antag	GalR3 antag	aDG glyco act
Cc1cccc(COCC(CC(C)C)N2CCN(C(=O)c3ccc(C(C)(C)C)cc3)CCC2=O)c1 (stereo not given)	60*	-8	11	-10	0
O=S(=O)(NCCc1csc(-c2cccnc2)n1)c1cccs1	24	6	-10	x	0
C[C@H](CO)N1C[C@H](C)[C@H](CN(C)C(=O)C2CCCCC2)OCCCC[C@H](C)Oc2ccc(NC(=O)Nc3ccc4c(c3)OCO4)cc2C1=O	78*[16.7 µM]	x	x	x	x
Cc1ccc(-c2csc3ncnc(N4CCN(Cc5ccccc5)CC4)c23)cc1	21	-7	13	-7	0
CN(C)CCCNC(=O)C[C@@H]1CC[C@H](NS(=O)(=O)c2ccccc2)[C@H](CO)O1	-11[16.7 µM]	x	x	x	x
C[C@@H]1CCCCO[C@H](CN(C)C(=O)Nc2ccccc2)[C@@H](C)CN([C@@H](C)CO)C(=O)c2cc(NS(=O)(=O)c3cn(C)cn3)ccc2O1	-39[16.7 µM]	x	x	x	x
COc1ccc(/C=N/NC(=O)c2ccoc2C)cc1COc1c(C)cccc1C	76*	34	-14	9	0
Cc1noc(C)c1S(=O)(=O)Nc1ccc2c(c1)C(=O)N([C@H](C)CO)C[C@@H](C)[C@H](CN(C)Cc1ccc(Cl)c(Cl)c1)OCCCC[C@@H](C)O2	36[16.7 µM]	x	x	x	x
C[C@H](CO)N1C[C@H](C)[C@H](CN(C)S(C)(=O)=O)Oc2cc(C3=CCCC3)ccc2S1(=O)=O	8[16.7 µM]	x	x	x	x
CO[C@H]1CN(C)C(=O)c2cc(NC(C)=O)ccc2OC[C@@H](C)N(C(=O)CN2CCOCC2)C[C@H]1C	-1[16.7 µM]	x	x	x	x
COCC#Cc1cnc2c(c1)C(=O)N([C@H](C)CO)C[C@@H](C)[C@H](CN(C)C(=O)c1cccnc1)O2	5[16.7 µM]	x	x	x	x
O=S(=O)(c1ccc(F)cc1)N(CCO)CC(O)Cn1c2ccccc2c2ccccc21 (stereo not given)	66*	10	5	-6	0
CCCN(C)C[C@H]1OCCCC[C@@H](C)Oc2ccc(NC(=O)Nc3ccc(OC)cc3)cc2C(=O)N([C@H](C)CO)C[C@@H]1C	-3[16.7 µM]	x	x	x	x
CC1(C(=O)N/N=C/c2ccc3c(c2)OCO3)CC1(Br)Br (stereo not given)	103*	-10	4	-2	0
COC(=O)[C@]12C[C@H](CC(=O)NCC3CCCCC3)C(=O)N(CCC3=CCCCC3)C1=C[C@H](C(C)(C)C)O[C@@H]2C	71*	7	x	-2	x
CCn1cc(SCC(=O)NCc2ccc3c(c2)OCO3)c2ccccc21	67*	14	-6	x	0
CC(=O)Oc1ccc(N(C(C)=O)S(=O)(=O)c2ccccc2)c2ccccc12	14	-8	x	-5	6
O=C(CCN1CCOCC1)c1ccccc1	x	8	-6	-6	0
COCCN(Cc1cc2cc3c(cc2nc1Cl)OCO3)C(=O)Nc1ccc(F)cc1	x	-12	33	-8	3
